This is an account of results in PubChem BioAssay (Tox21).

The structures appear in SMILES notation. Several values for one entry are separate records, joined by “and”; a condition that tells them apart may be missing. Equal values may be shown once. Records with an inconclusive call do not appear. A structure can be active in one record and inactive in another. Activity calls are given as the source filed them. Unless noted, the call rests on the fitted dose curve; in most records, active means well fitted curve in the direction sought with a large enough effect in the repeat runs; inconclusive means weak or mixed curves; inactive means no such curve, though single readings can be large; an effect the other way counts as inactive or inconclusive.

A short description of experiment [1]: qHTS assay to identify small molecule antagonists of the thyroid receptor (TR) signaling pathway (AID 743065). Further: nearly all actives have a fitted effect of over 55% in size. Further: potency means the concentration at half of the fitted maximal effect. A digest of the protocol:
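GH3.TRE-Luc rat pituitary cells (two TREs driving luciferase) were dosed with compound, then stimulated with 1 nM T3 (final) for 23.5 h at 37 C. ONE-Glo luminescence was the read-out, with CellTiter-Fluor fluorescence as the cytotoxicity counter-screen.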
On the technique in general: Quantitative high-throughput screening tests each substance at several concentrations.

For experiment [2], the system named is thyroid hormone receptor (rat, GH3 cells). Description: qHTS assay to identify small molecule agonists of the thyroid receptor (TR) signaling pathway (AID 743066; calls by dose curve).
The target of experiment [3] is Estrogen receptor (Homo sapiens) (UniProt P03372). Nature of the experiment: qHTS assay to identify small molecule antagonists of the estrogen receptor alpha (ER-alpha) signaling pathway (AID 743069; active means well fitted curve in the direction sought with a large enough effect in the signal ratio in the repeat runs, not every such curve was filed as active; the % refers to the signal ratio). The gist of the method: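 In this cell-based reporter format, GripTite HEK293 cells harbouring ER-alpha-UAS-bla were grown overnight with 2% charcoal-stripped FBS, dosed with DMSO-dissolved compounds, then challenged with 17beta-estradiol. After 18 hr at 37C, beta-lactamase activity was detected by FRET fluorescence.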
Estrogen receptor (Homo sapiens), sequence (P03372 whole entry, looked up): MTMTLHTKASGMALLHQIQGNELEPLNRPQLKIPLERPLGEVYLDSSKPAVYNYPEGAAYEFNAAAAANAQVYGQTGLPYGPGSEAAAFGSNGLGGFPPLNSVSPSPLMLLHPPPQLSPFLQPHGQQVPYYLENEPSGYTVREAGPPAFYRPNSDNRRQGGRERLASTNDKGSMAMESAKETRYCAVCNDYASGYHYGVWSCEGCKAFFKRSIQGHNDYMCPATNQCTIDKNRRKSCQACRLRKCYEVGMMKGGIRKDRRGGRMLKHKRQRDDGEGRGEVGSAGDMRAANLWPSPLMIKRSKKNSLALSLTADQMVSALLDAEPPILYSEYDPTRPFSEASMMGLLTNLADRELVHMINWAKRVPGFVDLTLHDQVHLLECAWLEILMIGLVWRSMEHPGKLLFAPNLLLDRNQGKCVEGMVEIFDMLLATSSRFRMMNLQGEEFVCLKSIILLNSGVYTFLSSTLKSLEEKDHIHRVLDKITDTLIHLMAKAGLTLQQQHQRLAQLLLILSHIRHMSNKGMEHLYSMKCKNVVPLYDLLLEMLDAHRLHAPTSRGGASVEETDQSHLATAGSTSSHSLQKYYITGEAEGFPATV

Experiment [4] is described as follows: qHTS assay to identify small molecule antagonists of the estrogen receptor alpha (ER-alpha) signaling pathway - cell viability counter screen (AID 743074; calls by dose curve; further: nearly all actives have a fitted effect of over 45% in size).
Experiment [5] concerns the target Estrogen receptor (Homo sapiens) (UniProt P03372). Description: qHTS assay to identify small molecule agonists of the estrogen receptor alpha (ER-alpha) signaling pathway (AID 743075; calls by dose curve).
Experiment [6] shares this target. Description: qHTS assay to identify small molecule agonists of the estrogen receptor alpha (ER-alpha) signaling pathway using the BG1 cell line (AID 743079). Further: nearly all actives have a fitted effect of over 20% in size. Further: potency means the concentration at half of the fitted maximal effect.
The nature of experiment [7]: qHTS assay to identify small molecule antagonists of the estrogen receptor alpha (ER-alpha) signaling pathway using the BG1 cell line (AID 743080; calls by dose curve;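 further: BG1 cells stimulated with 17beta-estradiol alongside compound; nearly all actives have a fitted effect of over 25% in size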; further: potency means the concentration at half of the fitted maximal effect). The gist of the method:
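Quantitative HTS on the Tox21 10K library: BG1 cells with endogenous ER-alpha and ERE-luciferase reporter, 17beta-estradiol stimulation, 21.5 h compound exposure, luminescence endpoint with parallel fluorescence cytotoxicity counter-read.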

Experiment [8] in a line: qHTS assay to identify small molecule antagonists of the estrogen receptor alpha (ER-alpha) signaling pathway using the BG1 cell line - cell viability counter screen (AID 743081).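 Further: compound given together with 17beta-estradiol as the ER stimulus; nearly all actives have a fitted effect of over 45% in size.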 Further: potency means the concentration at half of the fitted maximal effect.
The nature of experiment [9]: qHTS assay to identify aromatase inhibitors - cell viability counter screen (AID 743084).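 Further: cells stimulated with testosterone during compound exposure; nearly all actives have a fitted effect of over 55% in size.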 Further: potency means the concentration at half of the fitted maximal effect.
Experiment [10] has as its target Aryl hydrocarbon receptor (Homo sapiens) (UniProt P35869). Description: qHTS assay to identify small molecule that activate the aryl hydrocarbon receptor (AhR) signaling pathway (AID 743085). Further: nearly all actives have a fitted effect of over 15% in size. Further: potency means the concentration at half of the fitted maximal effect.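 On activation: HG2L7.5c1 human HepG2 liver cells with stably integrated DRE-driven firefly reporter; series mostly up to about 70 µM.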 A digest of the protocol:
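Reporter assay in engineered HepG2 line HG2L7.5c1, whose plasmid carries twenty dioxin responsive elements upstream of firefly luciferase. Treatment lasted 24 h at 37C; ONE-Glo luminescence gauged induction.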

The nature of experiment [11]: qHTS assay to identify small molecule that activate the aryl hydrocarbon receptor (AhR) signaling pathway - cell viability counter screen (AID 743086). Further: nearly all actives have a fitted effect of over 45% in size. Further: potency means the concentration at half of the fitted maximal effect. A digest of the protocol: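 HepG2-AhR-luc (HG2L7.5c1) cells, 4000/well, treated 24 h at 37 C with compound; viability measured as CellTiter-Fluor fluorescence after 30 min in the same wells as the luciferase read.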

Experiment [12] addresses Peroxisome proliferator-activated receptor gamma (Homo sapiens) (UniProt P37231). Description: qHTS assay to identify small molecule agonists of the peroxisome proliferator-activated receptor gamma (PPARg) signaling pathway (AID 743094; active means well fitted activation curve with a large enough effect in the signal ratio in the repeat runs, not every such curve was filed as active; the % refers to the signal ratio). A digest of the protocol: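 Cells from the PPARg UAS-bla HEK293H line are plated and incubated 5 h at 37C. Compounds in DMSO are pinned in and left 17 h at 37C. LiveBLAzer B/G substrate is then added for 1 h at room temperature before fluorescence is measured.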

Experiment [13] can be described thus: qHTS assay to identify small molecule antagonists of the peroxisome proliferator-activated receptor gamma (PPARg) signaling pathway - cell viability counter screen (AID 743194). Further: nearly all actives have a fitted effect of over 55% in size. Further: potency means the concentration at half of the fitted maximal effect. A digest of the protocol: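 Cytotoxicity counter screen in PPARg-bla HEK293H cells, same wells as reporter assay. Compounds plus 50 nM rosiglitazone (final) for 17 h at 37 C, then viability read by CellTiter-Glo luminescence.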

A short description of experiment [14]: qHTS assay for small molecule agonists of the antioxidant response element (ARE) signaling pathway - cell viability counter screen (AID 743203; calls by dose curve; further: nearly all actives have a fitted effect of over 55% in size; further: potency means the concentration at half of the fitted maximal effect). A digest of the protocol:
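Cytotoxicity was tested in parallel with the ARE reporter screen. ARE-bla HepG2 cells were exposed to compounds for 16 hrs, and viability was taken from CellTiter-Glo luminescence.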

Experiment [15] can be described thus: qHTS assay for small molecule activators of the heat shock response signaling pathway - cell viability counter screen (AID 743209). Further: nearly all actives have a fitted effect of over 50% in size. A digest of the protocol:
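Cytotoxicity counter screen run in parallel with the HSE beta-lactamase reporter, using the same wells. HeLa HSE-bla cells received compound for 5 h at 37 C; ATP-based CellTiter-Glo luminescence was measured after 30 min at room temperature.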

A short description of experiment [16]: qHTS assay for small molecule activators of the heat shock response signaling pathway (AID 743210; active means well fitted activation curve with a large enough effect in the signal ratio in the repeat runs, with a control signal flat, not every such curve was filed as active; the % refers to the signal ratio;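 further: HeLa cells with beta-lactamase reporter driven by heat shock elements; series mostly up to about 63 µM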). A digest of the protocol:
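Following overnight attachment, HSE-bla HeLa cells received test compounds for 5 h at 37 C; beta-lactamase activity was then detected via FRET substrate fluorescence.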

In experiment [17] the target is Aromatase (Homo sapiens) (UniProt P11511). Nature of the experiment: qHTS assay to identify aromatase inhibitors (AID 743083). Further: nearly all actives have a fitted effect of over 55% in size. Further: potency means the concentration at half of the fitted maximal effect.
Aromatase (Homo sapiens), sequence (P11511 whole entry, looked up): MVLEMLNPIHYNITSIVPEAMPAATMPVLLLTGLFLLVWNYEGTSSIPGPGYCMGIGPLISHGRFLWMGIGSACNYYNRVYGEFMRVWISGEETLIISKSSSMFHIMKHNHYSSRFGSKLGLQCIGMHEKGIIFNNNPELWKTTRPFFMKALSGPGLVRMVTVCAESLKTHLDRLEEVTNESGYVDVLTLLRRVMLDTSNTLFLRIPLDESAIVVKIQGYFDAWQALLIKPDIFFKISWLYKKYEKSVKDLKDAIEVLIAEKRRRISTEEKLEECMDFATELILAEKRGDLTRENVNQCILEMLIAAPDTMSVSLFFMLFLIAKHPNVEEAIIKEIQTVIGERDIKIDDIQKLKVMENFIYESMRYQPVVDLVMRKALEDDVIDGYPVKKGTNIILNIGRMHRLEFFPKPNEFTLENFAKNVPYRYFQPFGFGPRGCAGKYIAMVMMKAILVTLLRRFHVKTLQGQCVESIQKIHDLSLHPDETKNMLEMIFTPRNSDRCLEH
Experiment [18] is described as follows: qHTS assay to identify small molecule antagonists of the thyroid receptor (TR) signaling pathway - cell viability counter screen (AID 743064). Further: nearly all actives have a fitted effect of over 50% in size. Further: potency means the concentration at half of the fitted maximal effect. A digest of the protocol: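 Same-well viability check: GH3.TRE-Luc cells stimulated with 1 nM T3 alongside test compound for 23.5 h, followed by CellTiter-Fluor fluorescence.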
The target in experiment [19] is Peroxisome proliferator-activated receptor gamma (Homo sapiens) (UniProt P37231). Nature of the experiment: qHTS assay to identify small molecule antagonists of the peroxisome proliferator-activated receptor gamma (PPARg) signaling pathway (AID 743191; calls by dose curve; further: series mostly up to about 63 µM; nearly all actives have a fitted effect of over 30% in size). A digest of the protocol: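 GeneBLAzer PPARg UAS-bla HEK293H cells, 5 h post-plating, exposed to compounds 17 h at 37C. LiveBLAzer B/G FRET substrate added for 1 h at room temperature; beta-lactamase reporter read by fluorescence intensity.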
Peroxisome proliferator-activated receptor gamma (Homo sapiens), sequence (P37231 whole entry, looked up): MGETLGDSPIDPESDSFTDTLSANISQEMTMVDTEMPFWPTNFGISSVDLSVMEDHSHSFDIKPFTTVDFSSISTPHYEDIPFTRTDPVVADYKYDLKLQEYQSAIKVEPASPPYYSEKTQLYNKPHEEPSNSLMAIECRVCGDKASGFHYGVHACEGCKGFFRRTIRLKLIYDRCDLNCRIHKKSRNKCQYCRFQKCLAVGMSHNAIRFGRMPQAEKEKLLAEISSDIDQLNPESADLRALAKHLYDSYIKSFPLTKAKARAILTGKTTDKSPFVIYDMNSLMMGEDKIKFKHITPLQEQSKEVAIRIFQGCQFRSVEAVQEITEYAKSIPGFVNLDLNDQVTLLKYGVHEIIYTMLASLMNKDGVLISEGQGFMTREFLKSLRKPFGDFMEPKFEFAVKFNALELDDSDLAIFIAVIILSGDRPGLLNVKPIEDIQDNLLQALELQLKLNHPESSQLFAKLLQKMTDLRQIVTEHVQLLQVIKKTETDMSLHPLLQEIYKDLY

Experiment [20] can be described thus: qHTS assay for small molecule agonists of the antioxidant response element (ARE) signaling pathway (AID 743202; active means well fitted activation curve with a large enough effect in the signal ratio in the repeat runs, not every such curve was filed as active; the % refers to the signal ratio; further: potency means the concentration at half of the fitted maximal effect). A digest of the protocol: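 HepG2 ARE-bla cells; 16 h treatment at 37 C; FRET-based beta-lactamase fluorescence read after 2 h substrate incubation at room temperature.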

Aryl hydrocarbon receptor (Homo sapiens), sequence (P35869 whole entry, looked up): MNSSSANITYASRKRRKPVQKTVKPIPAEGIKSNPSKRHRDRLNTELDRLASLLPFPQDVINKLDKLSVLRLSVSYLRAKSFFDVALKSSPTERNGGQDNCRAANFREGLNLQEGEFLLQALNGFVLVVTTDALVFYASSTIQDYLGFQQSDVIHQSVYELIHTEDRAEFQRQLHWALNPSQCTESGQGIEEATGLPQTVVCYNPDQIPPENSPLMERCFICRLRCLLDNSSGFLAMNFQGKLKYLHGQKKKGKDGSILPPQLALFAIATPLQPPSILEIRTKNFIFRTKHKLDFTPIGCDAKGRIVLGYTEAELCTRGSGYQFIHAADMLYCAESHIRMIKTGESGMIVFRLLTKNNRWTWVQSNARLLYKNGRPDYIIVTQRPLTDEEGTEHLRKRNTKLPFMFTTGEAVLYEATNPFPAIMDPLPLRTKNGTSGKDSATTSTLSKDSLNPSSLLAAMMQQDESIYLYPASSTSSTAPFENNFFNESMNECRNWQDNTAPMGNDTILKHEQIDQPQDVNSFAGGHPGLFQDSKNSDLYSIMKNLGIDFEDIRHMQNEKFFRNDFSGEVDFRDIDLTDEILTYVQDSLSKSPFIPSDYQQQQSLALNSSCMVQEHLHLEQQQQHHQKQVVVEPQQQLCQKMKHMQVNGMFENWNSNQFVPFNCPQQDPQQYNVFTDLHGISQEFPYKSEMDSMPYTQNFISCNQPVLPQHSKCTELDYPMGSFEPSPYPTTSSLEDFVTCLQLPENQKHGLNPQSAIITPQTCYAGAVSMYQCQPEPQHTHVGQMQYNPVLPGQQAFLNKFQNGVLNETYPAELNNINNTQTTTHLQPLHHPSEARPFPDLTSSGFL

In the case of `C[Si](Cl)(c1ccccc1)c1ccccc1`, the Potency result in experiment [1], in experiment [3], in experiment [4], in [5], in [6] and in [7] was “inactive” throughout. In addition, the Potency entry in [8], in experiment [9], in experiment [10], in experiment [11], in experiment [12] and in [13] was “inactive” each time. Moreover, the Potency entry in experiment [14], in experiment [15] and in experiment [16] was “inactive” in each case. Further, the compound was called inactive in [2].
Turning to `Cc1nc2n(c(=O)c1CCN1CCC(c3noc4cc(F)ccc34)CC1)CCCC2`, the Potency result in experiment [1], in [3], in [4], in experiment [5], in [6] and in experiment [17] was “inactive” in each case. For the same compound, the Potency result in [9], in experiment [10], in experiment [11], in experiment [13], in experiment [14] and in [15] was “inactive” each time. In addition, in experiment [16], the Potency entry was “inactive”. Moreover, the compound was called inactive in experiment [2].
With `CC(C)(C)NSc1nc2ccccc2s1`, the Potency entry in experiment [18], in experiment [3], in [4], in [5], in experiment [6] and in experiment [7] was “inactive” throughout. Also, the Potency entry in experiment [8], in experiment [9], in experiment [11], in experiment [19], in experiment [13] and in experiment [14] was “inactive” each time. The Potency in experiment [10] and in experiment [20] was 27.8 µM (active) throughout.
As for `CNC(=O)c1ccccc1Sc1ccc2c(/C=C/c3ccccn3)n[nH]c2c1`, the Potency entry in experiment [18], in experiment [17], in experiment [11], in experiment [15] and in experiment [16] was “inactive” each time. In addition, the outcome in [2] was inactive. Besides, the Potency in [10] was 3.76 µM (active).
On to `O=C(O)c1cc(N=Nc2ccc([N+](=O)[O-])cc2)ccc1O`, for which the Potency was 47.7 µM (active) in experiment [1]; 60 µM (active) in experiment [6]; 53.5 µM (active) in experiment [8]; 26.8 µM (active) in experiment [9]; 3.37 µM (active) in experiment [10]; 53.5 µM (active) in [11]. In addition, the Potency in [20] is 60 µM (active). In [2], the outcome was inactive. The Potency result in experiment [4], in [5], in experiment [17], in experiment [14], in experiment [15] and in experiment [16] was “inactive” each time.
For `Cc1cc(=O)oc2cc(O)cc(O)c12`, the Potency result in [1], in experiment [3], in experiment [4], in experiment [5], in experiment [7] and in experiment [17] was “inactive” each time. The Potency result in experiment [11], in experiment [13], in [14] and in [15] was “inactive” each time. Further, the outcome in [2] was inactive. Also, in experiment [10], the Potency was 15.4 µM (active).
Regarding `CCc1cccc(CC)c1NC(=O)CN(CC(=O)O)CC(=O)O`, the Potency result in [1], in [3], in experiment [5], in [6], in [7] and in experiment [8] was “inactive” throughout. The Potency result in experiment [17], in experiment [9], in experiment [10], in [11], in experiment [12] and in experiment [13] was “inactive” each time. Moreover, the Potency result in experiment [20], in experiment [14] and in experiment [15] was “inactive” in each case. Further, the compound was classed as inactive in experiment [2].
Consider `Cc1c2ccccc2c(C)c2c1ccc1ccccc12`, for which the Potency in experiment [18] was 27 µM (active) and 13.7 µM (active); in [6] it was 30.3 µM (active); in experiment [7], 67.9 nM (active) and 486 nM (active); in experiment [17] it was “inactive and 27.3 µM (active)”; in experiment [10] it was 8.55 µM (active) and 21.7 µM (active); in experiment [11] it was 60.5 µM (active) and 48.6 µM (active). Also, the Potency in [13] was 49 µM (active). For the same compound, the Potency result in [8] and in experiment [9] was “inactive” each time.
As to `CCCCC(CC)CN1CN(CC(CC)CCCC)CC(C)(N)C1` (stereo not drawn), the Potency result in [1], in experiment [3], in experiment [4], in [5], in experiment [6] and in [7] was “inactive” throughout. Besides, the Potency entry in experiment [8], in experiment [17], in experiment [9], in experiment [10], in experiment [11] and in [12] was “inactive” each time. For the same compound, the Potency entry in experiment [15] was “inactive”. Moreover, in experiment [2], the result was inactive. For the same compound, the Potency in experiment [13] was 29.8 µM (active); in experiment [14], 18.8 µM (active).
Take `CCOC(=O)Cn1cccc1-c1nc(-c2ccc(OC)cc2)c(-c2ccc(OC)cc2)s1`: the Potency in experiment [1] is 13.3 µM (active). Further, the outcome in experiment [2] was inactive. In addition, the Potency result in experiment [4], in experiment [5], in [6], in [7], in experiment [8] and in experiment [17] was “inactive” each time. For the same compound, the Potency result in experiment [9], in [10], in experiment [11], in experiment [12], in experiment [13] and in [14] was “inactive” throughout. Also, in [15], the Potency entry was “inactive”.
